According to PubChem BioAssay AID1159580 (chemical genetic matrix, 2015):
The whole screen tested about 5,500 compounds, of which about 2,000 (36%) were called active. Not shown: some 18% with an inconclusive outcome. Cut-off read from the data, not from the text of the source: active = normalized growth mostly below about 0.91 (no sharp cut-off); inconclusive = no clear call, values can overlap the other calls; inactive = mostly above about 0.92. The list shows a part of the results.

Test: chemical genetic growth profiling, strain panel (AID 1159580);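 note: tested at 20 µM; growth read once vehicle control cultures reached saturation at 30 °C; 1 = growth at the plate median or of vehicle wells; lower values mean less growth of the strain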
Conditions: growth OD
[1] = S. cerevisiae deletion strains, locus YHR030C, strain SLT2, hits give low values

Measured: normalized growth

O=C(O)C1=C(CSc2nnnn2CS(=O)(=O)O)CS[C@@H]2C(NC(=O)[C@H](O)c3ccccc3)C(=O)N12 (stereo partly drawn)
inactive: S. cerevisiae deletion strains, locus YAL021C, strain ccr4, hits give low values 0.955 | S. cerevisiae deletion strains, locus YAL026C, strain drs2, hits give low values 0.965 | S. cerevisiae deletion strains, locus YAL030W, strain snc1, hits give low values 0.993 | S. cerevisiae deletion strains, locus YBL061C, strain skt5, hits give low values 0.989 | S. cerevisiae deletion strains, locus YBR009C, strain hhf1, hits give low values 0.993 | S. cerevisiae deletion strains, locus YBR023C, strain chs3, hits give low values 0.988 | S. cerevisiae deletion strains, locus YBR171W, strain sec66, hits give low values 0.978 | S. cerevisiae deletion strains, locus YBR231C, strain swc5, hits give low values 0.987 | S. cerevisiae deletion strains, locus YBR279W, strain paf1, hits give low values 0.99 | S. cerevisiae deletion strains, locus YCL011C, strain gbp2, hits give low values 0.963 | S. cerevisiae deletion strains, locus YCL016C, strain dcc1, hits give low values 0.987 | S. cerevisiae deletion strains, locus YCL061C, strain MRC1, hits give low values 0.971 | S. cerevisiae deletion strains, locus YCL069W, strain vba3, hits give low values 0.978 | S. cerevisiae deletion strains, locus YCR088W, strain abp1, hits give low values 0.968 | S. cerevisiae deletion strains, locus YDL005C, strain med2, hits give low values 0.98 | S. cerevisiae deletion strains, locus YDL040C, strain nat1, hits give low values 0.989 | S. cerevisiae deletion strains, locus YDR001C, strain nth1, hits give low values 0.978 | S. cerevisiae deletion strains, locus YDR069C, strain doa4, hits give low values 0.982 | S. cerevisiae deletion strains, locus YDR137W, strain rgp1, hits give low values 0.928 | S. cerevisiae deletion strains, locus YDR159W, strain sac3, hits give low values 0.966 | S. cerevisiae deletion strains, locus YDR195W, strain ref2 0.971 | S. cerevisiae deletion strains, locus YDR297W, strain sur2, hits give low values 0.985 | S. cerevisiae deletion strains, locus YDR334W, strain swr1, hits give low values 0.95 | S. cerevisiae deletion strains, locus YDR335W, strain msn5, hits give low values 0.963 | S. cerevisiae deletion strains, locus YDR392W, strain spt3, hits give low values 0.956 | S. cerevisiae deletion strains, locus YEL003W, strain gim4, hits give low values 0.969 | S. cerevisiae deletion strains, locus YEL037C, strain rad23, hits give low values 0.963 | S. cerevisiae deletion strains, locus YEL061C, strain CIN8 (second series), hits give low values 0.972 | S. cerevisiae deletion strains, locus YER015W, strain faa2, hits give low values 0.986 | S. cerevisiae deletion strains, locus YER016W, strain bim1, hits give low values 0.978 | S. cerevisiae deletion strains, locus YER111C, strain swi4, hits give low values 0.981 | S. cerevisiae deletion strains, locus YER155C, strain BEM2 (second series), hits give low values 0.989 | S. cerevisiae deletion strains, locus YFR010W, strain ubp6, hits give low values 0.964 | S. cerevisiae deletion strains, locus YGL167C, strain pmr1, hits give low values 0.987 | S. cerevisiae deletion strains, locus YGL173C, strain kem1, hits give low values 0.983 | S. cerevisiae deletion strains, locus YGL227W, strain vid30, hits give low values 0.994 | S. cerevisiae deletion strains, locus YGL240W, strain doc1, hits give low values 1.01 | S. cerevisiae deletion strains, locus YGL253W, strain hxk2, hits give low values 0.991 | S. cerevisiae deletion strains, locus YHR013C, strain ard1, hits give low values 0.963 | S. cerevisiae deletion strains, locus YHR027C, strain rpn1, hits give low values 0.975 | [1] 1 | S. cerevisiae deletion strains, locus YHR079C, strain IRE1, hits give low values 1.03 | S. cerevisiae deletion strains, locus YHR142W, strain chs7, hits give low values 0.948 | S. cerevisiae deletion strains, locus YJL092W, strain hpr5, hits give low values 0.97 | S. cerevisiae deletion strains, locus YJL095W, strain BCK1 (second series), hits give low values 0.994 | S. cerevisiae deletion strains, locus YJL095W, strain BCK1, hits give low values 1.01 | S. cerevisiae deletion strains, locus YJL115W, strain asf1, hits give low values 0.968 | S. cerevisiae deletion strains, locus YJL129C, strain trk1, hits give low values 0.961 | S. cerevisiae deletion strains, locus YJL154C, strain vps35, hits give low values 0.989 | S. cerevisiae deletion strains, locus YJL164C, strain tpk1, hits give low values 0.982 | S. cerevisiae deletion strains, locus YJL166W, strain qcr8, hits give low values 0.99 | S. cerevisiae deletion strains, locus YJL187C, strain SWE1, hits give low values 0.991 | S. cerevisiae deletion strains, locus YJR066W, strain TOR1, hits give low values 0.945 | S. cerevisiae deletion strains, locus YKL160W, strain elf1, hits give low values 0.974 | S. cerevisiae deletion strains, locus YKR026C, strain gcn3, hits give low values 0.972 | S. cerevisiae deletion strains, locus YKR091W, strain srl3, hits give low values 0.989 | S. cerevisiae deletion strains, locus YLL001W, strain dnm1, hits give low values 0.965 | S. cerevisiae deletion strains, locus YLL026W, hits give low values 0.991 | S. cerevisiae deletion strains, locus YLL041C, strain sdh2, hits give low values 0.982 | S. cerevisiae deletion strains, locus YLR027C, strain aat2, hits give low values 0.984 | S. cerevisiae deletion strains, locus YLR113W, strain HOG1, hits give low values 1.04 | S. cerevisiae deletion strains, locus YLR221C, strain rsa3, hits give low values 0.975 | S. cerevisiae deletion strains, locus YLR258W, strain gsy2, hits give low values 0.995 | S. cerevisiae deletion strains, locus YLR262C, strain YPT6 (second series), hits give low values 0.98 | S. cerevisiae deletion strains, locus YLR320W, strain mms22, hits give low values 0.995 | S. cerevisiae deletion strains, locus YLR342W, strain FKS1, hits give low values 0.982 | S. cerevisiae deletion strains, locus YLR357W, strain rsc2, hits give low values 1 | S. cerevisiae deletion strains, locus YLR370C, strain arc18, hits give low values 0.971 | S. cerevisiae deletion strains, locus YLR384C, strain iki3, hits give low values 0.987 | S. cerevisiae deletion strains, locus YML120C, strain ndi1, hits give low values 0.958 | S. cerevisiae deletion strains, locus YMR058W, strain fet3, hits give low values 0.97 | S. cerevisiae deletion strains, locus YMR125W, strain sto1, hits give low values 0.993 | S. cerevisiae deletion strains, locus YMR129W, hits give low values 0.975 | S. cerevisiae deletion strains, locus YMR205C, strain PFK2, hits give low values 1.01 | S. cerevisiae deletion strains, locus YMR231W, strain pep5, hits give low values 0.984 | S. cerevisiae deletion strains, locus YNL071W, strain lat1, hits give low values 0.992 | S. cerevisiae deletion strains, locus YNL183C, strain NPR1, hits give low values 0.952 | S. cerevisiae deletion strains, locus YNL209W, strain ssb2, hits give low values 0.982 | S. cerevisiae deletion strains, locus YNL248C, strain rpa49, hits give low values 0.947 | S. cerevisiae deletion strains, locus YNL322C, strain KRE1 (second series), hits give low values 0.977 | S. cerevisiae deletion strains, locus YNR049C, strain mso1, hits give low values 0.983 | S. cerevisiae deletion strains, locus YOR001W, strain rrp6, hits give low values 0.942 | S. cerevisiae deletion strains, locus YOR070C, strain gyp1, hits give low values 0.993 | S. cerevisiae deletion strains, locus YOR080W, strain dia2, hits give low values 0.981 | S. cerevisiae deletion strains, locus YOR083W, strain WHI5, hits give low values 0.972 | S. cerevisiae deletion strains, locus YOR106W, strain vam3, hits give low values 0.971 | S. cerevisiae deletion strains, locus YOR231W, strain MKK1, hits give low values 1.01 | S. cerevisiae deletion strains, locus YOR265W, strain rbl2, hits give low values 0.991 | S. cerevisiae deletion strains, locus YOR270C, strain vph1, hits give low values 0.964 | S. cerevisiae deletion strains, locus YOR290C, strain snf2, hits give low values 0.979 | S. cerevisiae deletion strains, locus YPL051W, strain arl3, hits give low values 0.998 | S. cerevisiae deletion strains, locus YPL078C, strain atp4, hits give low values 0.966 | S. cerevisiae deletion strains, locus YPL106C, strain sse1, hits give low values 0.961 | S. cerevisiae deletion strains, locus YPL240C, strain hsp82, hits give low values 0.971 | S. cerevisiae deletion strains, locus YPL256C, strain CLN2, hits give low values 1.04

Cc1c(C)c(C)c(S(=O)(=O)Nc2ccccc2N)c(C)c1C
inactive: S. cerevisiae deletion strains, locus YAL013W, strain DEP1, hits give low values 1.01 | S. cerevisiae deletion strains, locus YBR229C, strain ROT2, hits give low values 0.993 | S. cerevisiae deletion strains, locus YDL101C, strain DUN1, hits give low values 1.04 | S. cerevisiae deletion strains, locus YDR150W, strain NUM1, hits give low values 1.02 | S. cerevisiae deletion strains, locus YEL061C, strain CIN8, hits give low values 0.959 | S. cerevisiae deletion strains, locus YGR078C, strain PAC10, hits give low values 1.01 | [1] 1.01 | S. cerevisiae deletion strains, locus YHR087W, strain rtc3, hits give low values 0.989 | S. cerevisiae deletion strains, locus YJR043C, strain POL32, hits give low values 1.03 | S. cerevisiae deletion strains, locus YJR075W, strain HOC1, hits give low values 1.01 | S. cerevisiae deletion strains, locus YKL190W, strain CNB1, hits give low values 0.994 | S. cerevisiae deletion strains, locus YLR039C, strain RIC1, hits give low values 0.988 | S. cerevisiae deletion strains, locus YLR058C, strain SHM2 (second series), hits give low values 0.975 | S. cerevisiae deletion strains, locus YLR085C, strain ARP6, hits give low values 0.988 | S. cerevisiae deletion strains, locus YLR262C, strain YPT6, hits give low values 0.981 | S. cerevisiae deletion strains, locus YML094W, strain GIM5, hits give low values 1 | S. cerevisiae deletion strains, locus YMR219W, strain ESC1, hits give low values 0.999 | S. cerevisiae deletion strains, locus YMR263W, strain SAP30, hits give low values 1.01 | S. cerevisiae deletion strains, locus YNL128W, strain TEP1, hits give low values 0.978 | S. cerevisiae deletion strains, locus YNL153C, strain GIM3, hits give low values 1.04 | S. cerevisiae deletion strains, locus YNL298W, strain CLA4 (second series), hits give low values 0.982 | S. cerevisiae deletion strains, locus YNL322C, strain KRE1, hits give low values 0.996 | S. cerevisiae deletion strains, locus YNR030W, strain Alg12, hits give low values 0.966 | S. cerevisiae deletion strains, locus YOL006C, strain TOP1, hits give low values 1.02 | S. cerevisiae deletion strains, locus YPL055C, strain LGE1, hits give low values 0.991 | S. cerevisiae deletion strains, locus YPL241C, strain CIN2, hits give low values 0.974 | S. cerevisiae deletion strains, locus YPR135W, strain CTF4, hits give low values 1.06 | S. cerevisiae strains, strain wild type, hits give low values 0.975
